Laboratory results published in PubChem BioAssay AID431 (Sanford-Burnham Center for Chemical Genomics, 2006).
The whole screen tested about 63,000 compounds, of which about 1,100 (1.7%) were called active.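 Rule for the calls: active = compounds whose percent cytotoxicity in the single-dose primary screen, scaled between solvent and toxic-drug controls, exceeds 50; inactive = the rest.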 The full list was thinned out, with actives kept by preference. Measured potencies and affinities stand elsewhere.

Experiment: viability loss of HPDE-C7K cells – cell-based, fluorescence, HTS, primary screen (AID 431);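 note: 0% = DMSO solvent wells and 100% = doxorubicin-treated wells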
Settings: HPDE-C7K KRASV12 cells, Alamar Blue viability, 48 h; at 10 µM; hits give high values

| Compound | cytotoxicity |
| --- | --- |
| C=Cn1c(N2CCOCC2)nc2c1c(=O)[nH]c(=O)n2C | -2.9% (inactive) |
| CC1CN(S(=O)(=O)c2cn(C)c(=O)n(C)c2=O)CC(C)O1 (configuration not stated) | 14.8% (inactive) |
| Cc1nc(SCC#N)c2c3c(sc2n1)CCC3 | -15.5% (inactive) |
| COc1ccc(CCNC(=O)CCn2c(=O)oc3ccccc32)cc1 | -9.7% (inactive) |
| CCC1CCCCN1C(=O)CSc1nc(N)c(NC(=O)c2ccco2)c(=O)[nH]1 (configuration not stated) | -21.6% (inactive) |
| CC(C)c1ccc2oc(-c3cc(N)ccc3O)nc2c1 | 51.5% (active) |
| c1ccc(-c2nc(NCc3ccco3)c3ccccc3n2)nc1 | 20% (inactive) |
| CCSc1ncnc2c(C#N)c3n(c12)CCCCC3 | -17% (inactive) |
| CCOC(=O)CSC(CC)C(=O)Nc1nnc(C(C)C)s1 (configuration not stated) | 1.3% (inactive) |
| CCn1cc(C(=O)NCCCN(C)C)c(=O)c2cc(F)c(N3CCN(C)CC3)cc21 | -0.3% (inactive) |
| COc1ccc(NC(=O)C2CCCN2C(=O)NCc2ccccc2)c(OC)c1 (configuration not stated) | -13.7% (inactive) |
| C=CCSC1=N/C(=C\c2ccc3c(c2)OCO3)C(=O)S1 | 52.9% (active) |
| Cc1oc2c(O)c(O)ccc2c(=O)c1-c1cnn(-c2ccccc2)c1 | 0.8% (inactive) |
| CCN(CC)S(=O)(=O)c1cc(C(=O)Oc2ccccc2OC)ccc1OC | 2.8% (inactive) |
| CN1CCN(CCC(=O)N2c3ccccc3Sc3ccc(Cl)cc32)CC1 | 35.1% (inactive) |
| Cc1cc(NC(=O)C2CC(c3cccc(Br)c3)=NO2)no1 (configuration not stated) | -11% (inactive) |
| O=C(CCN1Cc2ccccc2C1)c1ccc2c(c1)OCCO2 | -11.8% (inactive) |
| CCOc1ccccc1-c1nnc(SCC(=O)Nc2ccccc2)o1 | -17.6% (inactive) |
| CC1(C)CC(=O)c2cnn(-c3nc4ccccc4[nH]3)c2C1 | -19% (inactive) |
| CSc1nnc2n(CCc3ccccc3)c(=O)c3c4c(sc3n12)CCCC4 | 15.3% (inactive) |
| COCc1nc2ccccc2n1CCOc1ccccc1OC | -0.4% (inactive) |
| COc1ccc(-c2cc(C(F)(F)F)n3nc(C(=O)Nc4cc(C)on4)cc3n2)cc1OC | 8.1% (inactive) |

| Compound | cytotoxicity |
| --- | --- |
| OCCN1CCN(c2ncnc3c2sc2nc(N4CCOCC4)c4c(c23)CCC4)CC1 | 39.9% (inactive) |
| COC(=O)c1sc(NC(=O)COc2ccccc2OC)nc1C | -10.6% (inactive) |
| CCc1c(C)nc2ncnn2c1NCCc1ccc(OC)cc1 | 64.2% (active) |
| O=C(c1cccc(-c2nnc(-c3ccccc3)o2)c1)N1CCCCC1 | 14% (inactive) |
| C=CCn1c(SCC(=O)Nc2cc(C)ccc2C)nnc1-c1cnccn1 | -12.5% (inactive) |
| CCOC(=O)N1CCC(NC(=O)CNS(=O)(=O)c2ccc(Br)s2)CC1 | 6.3% (inactive) |
| Cc1nnc(NC(=O)C2CCN(c3cnccn3)CC2)s1 | -12.6% (inactive) |
| O=C(COc1ccccc1)N1CCN(c2ncnc3c2cnn3-c2ccccc2)CC1 | 5.3% (inactive) |
| CCOc1ccc(C2CC(c3ccc(OC)cc3)n3ncnc3N2)cc1 (configuration not stated) | -6.4% (inactive) |
| Oc1ccccc1C1Nc2cccc3cccc(c23)N1 | -2.4% (inactive) |
| COC(=O)c1ccccc1NC(=O)Cn1c(-c2nonc2N)nc2ccccc21 | 41.3% (inactive) |
| CCOc1cc(S(=O)(=O)NCCN2CCOCC2)c(C)cc1C | -17.8% (inactive) |
| O=c1cc(-c2ccccc2)[nH]c2ccccc12 | 46.8% (inactive) |
| c1ccc(CN2CCN(c3nc4ccccc4n4cnnc34)CC2)cc1 | 1.8% (inactive) |
| COc1ccccc1NC(=O)N1CCN(c2ccccc2F)CC1 | 8% (inactive) |
| COc1ccccc1C(=O)N1CCN(c2cccc(C(F)(F)F)c2)CC1 | 62.5% (active) |
| CN1CCN(Cc2ccc(OCc3ccccc3)cc2)CC1 | 33.9% (inactive) |
| Cc1nc(Nc2ccncc2)c2oc3ccccc3c2n1 | -14.9% (inactive) |
| CCCn1c(SCCN2C(=O)c3ccccc3C2=O)n[nH]c1=O | 2.1% (inactive) |
| CCOC(=O)CSc1nc2cc(OCC)ccc2cc1C#N | 56.4% (active) |
| CCCCNS(=O)(=O)c1ccc2nc(SCC(=O)c3ccc(C#N)cc3)[nH]c2c1 | 10.9% (inactive) |
| O=C(NCc1ccncc1)c1c(F)c(F)c(F)c(F)c1F | -8.2% (inactive) |

| Compound | cytotoxicity |
| --- | --- |
| Cc1c(C(=O)N2CCCCC2)sc(NC(=O)C2CC2)c1C#N | 2.5% (inactive) |
| Cc1cc(N2C(=O)C(=O)/C(=C(/O)c3ccc(F)cc3)C2c2ccc(F)cc2)no1 (configuration not stated) | 16.6% (inactive) |
| CCCOCCOC(=O)c1[nH]c2c(c1C)C(=O)CC(c1cc(OC)ccc1OC)C2 (configuration not stated) | 53.5% (active) |
| COC(=O)COc1cccc(NC(=O)c2ccccc2)c1 | -1.5% (inactive) |
| Cc1nc(CN2CCN(C(=O)NC3(c4ccccc4)CC3)CC2)cs1 | -4.3% (inactive) |
| CCn1c(SCC(=O)NCc2cccs2)nnc1-c1ccncc1 | -3.4% (inactive) |
| Cc1oc(-c2ccc(F)cc2)cc1-c1nn2c(-c3ccco3)nnc2s1 | -11.2% (inactive) |
| COC(=O)c1ccsc1NC(=O)C1COc2ccccc2O1 (configuration not stated) | 4.6% (inactive) |
| Cc1c(C(=O)OCC2CCCO2)[nH]c2c1C(=O)CC(c1ccco1)C2 (configuration not stated) | 53.3% (active) |
| COc1ccc(N(CC(=O)N2CCN(c3ccccc3)CC2)S(=O)(=O)c2c(C)noc2C)cc1 | -8.3% (inactive) |
| O=C(Nc1nccs1)c1nc(-c2ccccc2)n(-c2ccccc2)n1 | 76.3% (active) |
| OCCN(CCO)c1ncnc2c1sc1nc(N3CCOCC3)c3c(c12)CCCC3 | 34.4% (inactive) |
| CC(C)(C)NC(=O)Cn1c(SCC(=O)N2CCCCCC2)nc2ccccc21 | -0.2% (inactive) |
| COc1cc2ccccc2cc1C(=O)N1CCN(C)CC1 | -4.6% (inactive) |
| OC[C@H]1O[C@@H](n2cnc3c(Nc4ccccc4)ncnc32)[C@H](O)[C@@H]1O | 62.3% (active) |
| Nc1cc(N)cc(-c2nc3ccccc3o2)c1 | 15.3% (inactive) |
| Fc1ccc(CN2CCCCCCC2)c(F)c1 | 4.9% (inactive) |
| Cn1c(=O)c2c(nc(CN3CCN(c4ccc(F)cc4)CC3)n2CCN2CCOCC2)n(C)c1=O | -4.6% (inactive) |
| CCOc1ccc(OCC)c(NC(=O)CSc2nc3ccccc3c(=O)n2C)c1 | 16.7% (inactive) |
| Cc1ccc2cc(CN(CCCO)S(=O)(=O)c3cccc4nsnc34)c(=O)[nH]c2c1C | -8.7% (inactive) |
| COc1ccc(C(=O)CSc2nnc(-c3ccccc3)o2)cc1 | -6.4% (inactive) |
| CC(C)Oc1cccc(C(=O)Nc2ccccc2N2CCOCC2)c1 | -2.7% (inactive) |

| Compound | cytotoxicity |
| --- | --- |
| CCCOC(=O)Nc1ccc(S(=O)(=O)Nn2cnnc2)cc1 | 5.7% (inactive) |
| Cc1cccc2sc(NC(=O)CN(C)S(=O)(=O)c3cccs3)nc12 | 28.8% (inactive) |
| COc1ccc(CNc2ccc(-c3ccc(OC)cc3)nn2)cc1 | 59.4% (active) |
| Cc1cc(C)n(CNc2nc(C(F)(F)F)cs2)n1 | -4.6% (inactive) |
| Cc1ccc(C(C)NC(=O)c2c(C)noc2C)cc1C (configuration not stated) | -2.1% (inactive) |
| Nc1c(Br)cc(Br)c(N2CCCC2=O)c1Br | 0.5% (inactive) |
| COC(=O)c1[nH]c2c(c1C)C(=O)CC(c1ccc(C)cc1)C2 (configuration not stated) | -3.1% (inactive) |
| COC(=O)CSc1nnc(CCc2nc3ccccc3[nH]2)n1C | -3.8% (inactive) |
| CCN(CC)S(=O)(=O)c1ccc(OC(C)C)nc1 | -11.5% (inactive) |
| Cc1ccc(O)c(Sc2cc(C)ccc2O)c1 | 65.2% (active) |
| CCCc1cc(C(=O)Nc2ccc(C)cc2)no1 | -1.5% (inactive) |
| COc1ccc(-c2cc(C(F)(F)F)nc(SCC(=O)Nc3cc(C)on3)n2)cc1 | -11.8% (inactive) |
| COC(=O)c1ccc(C)c(NS(=O)(=O)c2ccc3c(c2)OCCO3)c1 | 59.3% (active) |
| CCC(C)n1ncn(-c2ccc(N3CCN(c4ccc(OCC5COC(Cn6cncn6)(c6ccc(Cl)cc6Cl)O5)cc4)CC3)cc2)c1=O (configuration not stated) | 68.7% (active) |
| COc1cccc(-c2cc(C(=O)N3CCN(C(c4ccccc4)c4ccccc4)CC3)no2)c1 | -8.3% (inactive) |
| OC(CNCc1ccco1)Cn1c2ccccc2c2ccccc21 (configuration not stated) | 40.9% (inactive) |
| Cc1sc(NC(=O)CSc2nnc(COc3ccccc3)n2C)c(C#N)c1C | 4.2% (inactive) |
| Cc1cc(-c2ccco2)n2c(nc3ccccc32)c1C#N | 18.2% (inactive) |
| COCCOC(=O)c1[nH]c2c(c1C)C(=O)C(C(=O)OC)C(C)C2 (configuration not stated) | 0% (inactive) |
| CC1=C(C(=O)OC(C)C)C(c2cccs2)N2C(=O)CCSC2=N1 (configuration not stated) | 10.1% (inactive) |
| Cc1ccc(C2CC(=O)c3cnc(N4CCN(c5ccccc5)CC4)nc3C2)cc1 (configuration not stated) | 17.2% (inactive) |
| CCOC(=O)N1CCN(C(=O)c2ccc3c(c2)sc2nc(-c4ccc(OC)cc4)cn23)CC1 | 19% (inactive) |

| Compound | cytotoxicity |
| --- | --- |
| COc1ccc(-c2[nH]c(-c3cccc(OC)c3)nc2SCC(=O)NCc2ccco2)cc1 | 50.4% (active) |
| Cc1cc(C)nc(SCc2nnc(SCC(=O)N3CCOCC3)o2)n1 | 4.2% (inactive) |
| COc1ccc(-c2cc(=O)[nH]c(NCc3ccccc3)n2)cc1 | 7.1% (inactive) |
| COc1ccc(C2CC(=O)c3c(C)nc(N4CCN(Cc5ccccc5)CC4)nc3C2)cc1OC (configuration not stated) | 39.3% (inactive) |
| FC(F)(F)c1cc(-c2ccco2)nc(NCc2ccccc2)n1 | 8.4% (inactive) |
| O=C(Nc1ccc(N2CCN(Cc3ccccc3Cl)CC2)cc1)c1cccnc1 | 16.7% (inactive) |
| CN(C)C=Nc1ncc2c([nH]c3ccccc32)c1C#N | 19.8% (inactive) |
| CC(C)c1nnc(NC(=O)c2c(O)c3cccc4c3n(c2=O)CCC4)s1 | 49.4% (inactive) |
| CCCCNc1cc(C)nc(NCc2ccccc2)n1 | 82.9% (active) |
| CCOC(=O)c1[nH]c(C)c(C(=O)NCC2CCCO2)c1C (configuration not stated) | 5.6% (inactive) |
| CCOc1ccc(C2=Nn3c(nnc3-c3ccc(OC)cc3)SC2)cc1 | 40.7% (inactive) |
| COc1ccc(CC(=O)Nc2cccc(-c3nnc(-c4ccc(C)cc4)o3)c2)cc1OC | 18.8% (inactive) |
| COC(=O)/C=C/S(=O)(=O)c1ccc(NC(C)=O)cc1 | 58.8% (active) |
| Cc1ccc(-n2nc(C)c3c(-c4cccs4)c(C#N)c(N)nc32)cc1 | 4% (inactive) |
| Cc1ccc2c(c1)C(c1ccccc1)N(C(=O)c1ccc(Br)o1)CC(=O)N2 (configuration not stated) | -13.7% (inactive) |
| O=C(O)CCC(=O)Nc1ccc(C(=O)OC2CCCCC2)cc1 | -16.9% (inactive) |
| Cc1c(NC(=O)OCCSc2nc(N(C)C)nc(N(C)C)n2)sc(=S)n1C | 66% (active) |
| Cn1c(NCCCN2CCOCC2)nc2c1c(=O)n(Cc1ccc(Cl)c(Cl)c1)c(=O)n2C | 54.6% (active) |
| O=S(=O)(NCCc1ccccn1)c1ccc(F)c(F)c1 | -21.4% (inactive) |
